# In PubChem BioAssay (NCI):
# This is part of a sample that, as a whole, favours compounds with a hit. Of some 83,000 tested, about 20% had one in any assay.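 Cell lines were cultured in 96-well plates, exposed to a single compound concentration, and assessed for percent growth 48 hours later.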 Activity calls are given as the source filed them. Rule for the calls: active = growth percent below 10; inactive = the rest.
# Tested on: HL-60(TB) leukemia
# Test: NCI-60 one-dose screen, 48 h (100 = growth as untreated, 0 = no growth, -100 = all killed)
# Conditions: 10 µM unless noted
row,SMILES,growth
1,N=C1c2nc3n(c2C(=O)c2nc4n(c21)CCCC4)CCCC3,96.3% (inactive)
2,O=C(N/N=C/c1ccc([N+](=O)[O-])o1)c1ccc(O)cc1,19.8% (inactive)
3,O=C(Cc1ccc(F)c(Cl)c1)Nc1cc(C2(C(F)(F)F)CC2)nn1CC1CCCCC1,14.8% (inactive)
4,COc1ccc(CNC(=O)C(=O)[C@H](Cc2ccccc2)NC(=O)c2[nH]c3ccccc3c(=O)c2C)cc1,110% (inactive)
5,COc1ccc(-c2cc(-c3ccccc3)nc(NCCNc3ccnc4cc(Cl)ccc34)n2)cc1,-58.7% (active)
6,COc1cc2c(cc1OCCCCN1CCN(C(=S)SCCC(C#N)(c3ccccc3)c3ccccc3)CC1)N=C[C@@H]1CCCN1C2=O,-40.8% (active)
7,Cn1ccnc1C(=O)/C=C/c1ccc(CC(=O)Nc2cc(C(F)(F)F)cc(C(F)(F)F)c2)cc1,16.1% (inactive)
8,Nc1ccc2c(S(=O)(=O)O)ccc(S(=O)(=O)O)c2c1,76.2% (inactive)
9,O=C(CSc1nnc(-c2cc3c([nH]c4ccccc43)c(-c3cccc(O)c3)n2)n1-c1ccccc1)c1ccccc1,56.2% (inactive)
10,O=C(Cn1cncn1)Nc1ccc(-c2nc3ccccc3s2)cc1,102% (inactive)
11,COc1cccc(-c2nc3sccn3c2-c2ccnc(NCCNS(=O)(=O)c3cccc(F)c3)c2)c1,-1.8% (active)
12,CCN(CC)CC#CCOC(=O)[C@]1(C)CCC[C@]2(C)c3ccc(C(C)C)cc3CC[C@@H]12,63.6% (inactive)
13,Cc1nc(N/N=C/c2cn(-c3ccccc3)nc2-c2cc3ccccc3oc2=O)sc1N=Nc1ccccc1,89% (inactive)
14,COc1ccc(-c2nsc3c2NC(=O)CC3c2ccc3c(c2)OCO3)cc1 (stereo not given),-22.3% (active)
15,O=[N+]([O-])c1c(O)c(CNCCCO)cc(CNCCCO)c1O,75.8% (inactive)
16,Cc1nc2sc(C(=O)Nc3ccccc3)c(N)c2cc1C(C)O (stereo not given),-2.23% (active)
17,O=C1c2cc(Cl)ccc2Oc2cc([N+](=O)[O-])ccc2N1c1ccc(F)cc1F,76% (inactive)
18,Cc1cc(NC(=O)c2ccc(C)c(Nc3nccc(-c4cccnc4)n3)c2)cc(-n2cnc(C)c2)c1,22.8% (inactive)
19,NC(=N\N=C/c1ccccc1[N+](=O)[O-])/C(N)=N\N=C/c1ccccc1[N+](=O)[O-],105% (inactive)
20,COc1cc(C(=O)/C=C/c2ccc3nc(-c4cc(F)cc(F)c4)sc3c2)cc(OC)c1OC,60.1% (inactive)

row,SMILES,growth
1,O=C(O)CCN1C(=O)/C(=C/C(Cl)=C/c2ccccc2)SC1=S,5.78% (active)
2,CN1CCN(Cc2ccc(NC(=O)c3cncc(C#Cc4cnc(N)c5ccncc45)c3)cc2C(F)(F)F)CC1,-9.61% (active)
3,Cc1c(C)c2c(c(C)c1OCC(=O)O)CC[C@@](C)(CCC[C@@H](C)CCC[C@@H](C)CCCC(C)C)O2,1.94% [50 µM] (active)
4,CS(=O)(=O)Nc1cccc(-c2cc(-c3ccccc3Cl)c(C#N)c(N)n2)c1,8.6% (active)
5,O=P(O)(c1ccccc1)c1ccccc1I,117% (inactive)
6,CCOC(=O)c1c(C)[nH]c(C(=O)CCC(=O)OC)c1C,94.9% (inactive)
7,Cn1cc(C(=O)c2nc(-c3c[nH]c4ccc(Br)cc34)no2)c2cc(F)ccc21,94.7% (inactive)
8,CNCCNc1nc2ccccc2c2c(=O)c3cc(F)ccc3sc12,-33.1% (active)
9,CN1CCCc2cc(/C=C3/SC(=S)N(CCc4ccc(O)cc4)C3=O)ccc21,8.87% (active)
10,CCNC(=O)Oc1ccc(/C(=C(/CC)Cc2ccccc2)c2ccc(OCCN3CCOCC3)cc2)cc1,5.28% (active)
11,CCOC(=O)c1ccc2n1CCCc1cnc(NC(C)=O)nc1-2,109% (inactive)
12,COc1ccc(C(=O)N2c3ccccc3Sc3ccccc32)c(C(F)(F)F)c1,2.01% (active)
13,CN(C)CCOC(=O)Nc1ccccc1Cl,112% (inactive)
14,Cc1ncc([N+](=O)[O-])n1CCOc1ccc(C(=O)/C=C/c2ccc(C(F)(F)F)cc2)cc1,54.3% (inactive)
15,Nc1ccc(CC(=O)O)c(N)c1,102% (inactive)
16,COc1cccc(C2C3=C(COC3=O)N(CCO)c3cc4c(cc32)CCC4)c1 (stereo not given),-0.364% (active)
17,COc1cc2cc3c(nc2cc1OC)CCN3Cc1ccc(NC(=O)Nc2ccc(F)cc2F)cc1,80.5% (inactive)
18,O=C(Nc1cccc2cccnc12)c1cc(C(=O)c2ccc(Cl)cc2)n2ccc(-c3ccncc3)cc12,125% (inactive)
19,CC(=O)OCC(=O)O[C@@H]1C[C@]2(C(C)C)O[C@@]1(C)[C@@H]1CC[C@@H](C)[C@H]1[C@@H]2OC(=O)/C=C/c1ccccc1,82.6% (inactive)
20,Cc1cccc(-[n+]2noc(N)n2)c1,30.8% (inactive)
